PubChem BioAssay
Records with an inconclusive call do not appear. Active and inactive are the calls of the source. Unless noted, no cut-off is given here; in the data, nearly all actives have AC50 up to about 26 µM.

Assays:
[1] = growth inhibition of DIPG glioma cells, dose response, cell-based, SU-DIPG-XVII, MIPE5.0, CellTiter-Glo, qHTS (AID 1347060); conditions: SU-DIPG-XVII viability, CellTiter-Glo ATP luminescence;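 for AC50: cells exposed to compound for 48 hours before viability readout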
[2] = growth inhibition of DIPG glioma cells, dose response, cell-based, SU-DIPG-XIII, MIPE4.0, CellTiter-Glo, qHTS (AID 1347061; cut-off not given, nearly all actives have AC50 up to about 37 µM;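 note: cells exposed to compound for 48 hours before readout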); conditions: SU-DIPG-XIII viability, CellTiter-Glo ATP luminescence
[3] = growth inhibition of DIPG glioma cells, dose response, cell-based, JHH-DIPG-1, MIPE4.0, CellTiter-Glo, qHTS (AID 1347062; cut-off not given, nearly all actives have AC50 up to about 27 µM;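 for AC50: cells exposed to compound for two days before readout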); conditions: JHH-DIPG-1 viability, CellTiter-Glo ATP luminescence
[4] = growth inhibition of DIPG glioma cells, dose response, cell-based, SU-DIPG-IV, MIPE4.0, CellTiter-Glo, qHTS (AID 1347063; cut-off not given, nearly all actives have AC50 up to about 30 µM;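 note: compound exposure lasted 48 hours before the viability readout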); conditions: SU-DIPG-IV viability, CellTiter-Glo ATP luminescence
[5] = viability loss in pontine glioma line – cell-based, SU-DIPG-XXV, MIPE5.0, CellTiter-Glo, qHTS, dose response (AID 1347065); conditions: CellTiter-Glo ATP luminescence;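 note: cells exposed to compound for 48 hours before ATP readout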
[6] = SU-DIPG-VI glioma cell viability, MIPE4.0 library, CellTiter-Glo luminescence, qHTS (AID 1347066; cut-off not given, nearly all actives have AC50 up to about 30 µM;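 note: cells exposed to compound for 48 hours before readout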); conditions: CellTiter-Glo ATP luminescence
[7] = JHH-DIPG-1 glioma cell viability, MIPE5.0 library, CellTiter-Glo luminescence, qHTS (AID 1347067); conditions: JHH-DIPG-1 glioma viability, CellTiter-Glo ATP luminescence;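 note: cells exposed to compound for 48 hours before readout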
[8] = SU-DIPG-XXV glioma cell viability, MIPE5.0 library, qHTS (AID 1347068; cut-off not given, nearly all actives have IC50 up to about 30 µM;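 for IC50: cells exposed to compound for 48 hours before viability readout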)
[9] = modifiers of HSF1 nuclear foci, imaging, Selleck Cancer Library (AID 1347162; in the data active = plate-normalised HSF1 focus index below about 0.46); conditions: human cells, at 10 µM; SSMD: measured here: HSF1 foci SSMD mean; cell count: measured here: cell number; plate-normalised HSF1 focus index: stronger effect = lower value
[10] = LFS_MB_P medulloblastoma growth inhibition, cell-based, chromothripsis tumors, cisplatin or BGB combos (AID 1671449; in the data active = inhibition above about 80%;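 note: cells exposed for 96 hours; 0% = vehicle DMSO and 100% = killing by high DMSO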); conditions: LFS_MB_P medulloblastoma cells
[11] = HDN33 neuroblastoma growth inhibition, cell-based, chromothripsis tumors, cisplatin or BGB combos (AID 1671450; in the data active = inhibition above about 80%;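 note: cells exposed to compound for four days; 0% = vehicle DMSO and 100% = cell killing by high DMSO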); conditions: HDN33 neuroblastoma cells, stronger effect = higher value
[12] = ICB984 medulloblastoma cell growth inhibition, synergistic combos for chromothripsis tumors, cisplatin or BGB combos (AID 1671451; call rule not given here;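 note: cells exposed for 96 hours before readout; 0% = vehicle DMSO and 100% = killing by high DMSO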); conditions: ICB984 medulloblastoma cells, drug combinations, stronger effect = higher value
[13] = HTB85 osteosarcoma cell growth inhibition, synergistic combos for chromothripsis tumors, BGB or cisplatin IC20 combos (AID 1671453; in the data active = inhibition above about 80%;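 note: cells exposed for 96 hours before readout; 0% = vehicle DMSO and 100% = high DMSO killing control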); conditions: HTB85 osteosarcoma cells, drug combinations, stronger effect = higher value
[14] = MDA-MB-436 breast carcinoma cell growth inhibition, synergistic combos for chromothripsis tumors, BGB or cisplatin combos (AID 1671458; call rule not given here;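 note: cells exposed for 96 hours; 0% = vehicle DMSO and 100% = killing by high DMSO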); conditions: MDA-MB-436 breast carcinoma growth inhibition, drug combinations, stronger effect = higher value
[15] = growth inhibition of BT084 medulloblastoma cells, cell-based, ICGC_MB145, cisplatin and BGB IC40 combos (AID 1671461; in the data active = inhibition above about 80%;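 note: cells exposed to drugs for 96 hours; 0% = vehicle DMSO and 100% = high DMSO full killing control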); conditions: drug combinations, stronger effect = higher value
[16] = growth inhibition of RCMB18 medulloblastoma cells, cell-based, cisplatin and BGB IC40 combos (AID 1671462; in the data active = inhibition above about 80%;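 note: cells exposed to compound for four days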); conditions: stronger effect = higher value

Structure (SMILES): CCN1CCN(CC(=O)Nc2ccc(-c3cccc4c(=O)cc(N5CCOCC5)oc34)c3sc4ccccc4c23)CC1
- AC50 [1]: 9100 nM (active)
- AC50 [2]: 18700 nM (active)
- AC50 [3]: 16600 nM (active)
- AC50 [4]: 11800 nM (active)
- AC50 [5]: 6450 nM (active)
- AC50 [6]: 5900 nM (active)
- AC50 [7]: 12900 nM (active)

Structure (SMILES): C[C@@H]1CC[C@@]2(OC1)OC1CC3C4CC=C5CC(O)CCC5(C)C4CCC3(C)C1[C@@H]2C (some centres not stated)
- outcome [1]: inactive
- outcome [2]: inactive
- outcome [3]: inactive
- outcome [4]: inactive
- outcome [5]: inactive
- outcome [6]: inactive
- outcome [7]: inactive
- outcome [8]: inactive

Structure (SMILES): Cc1ccc([N+](=O)[O-])cc1S(=O)(=O)N(C)/N=C/c1cnc2ccc(Br)cn12
- AC50 [1]: 132 nM (active)
- AC50 [2]: 20.9 nM (active)
- AC50 [3]: 33.2 nM (active)
- AC50 [4]: 23.5 nM (active)
- AC50 [5]: 118 nM (active)
- AC50 [6]: 132 nM (active)
- AC50 [7]: 166 nM (active)
- IC50 [8]: 235 nM (active)
- SSMD [9]: 7.37
- cell count [9]: 7410
- plate-normalised HSF1 focus index [9]: 1.46 (inactive)
- inhibition ([10]; at 0.5 µM, stronger effect = higher value): -21.6% (inactive)
- inhibition ([10]; measured here: combination with BGB IC20, at 0.005 µM): -7.86%
- inhibition ([10]; measured here: combination with BGB IC40, at 0.005 µM): -33.9%
- inhibition ([10]; measured here: combination with BGB IC40, at 0.05 µM): -17.7%
- inhibition ([10]; measured here: combination with cisplatin, at 0.5 µM, stronger effect = higher value): -8.16%
- inhibition ([10]; measured here: combination with cisplatin, at 5 µM, stronger effect = higher value): 118%
- inhibition ([11]; BGB combo, at 5 µM): 98.8%
- inhibition ([11]; at 0.5 µM): 82.5% (active)
- inhibition ([11]; cisplatin combo, at 5 µM): 99.4%
- inhibition ([11]; measured here: with BGB IC20 combination, at 0.5 µM): 82.3%
- inhibition ([11]; measured here: with cisplatin IC20 combination, at 0.5 µM): 89%
- inhibition ([11]; single agent, at 5 µM): 99.6%
- inhibition ([12]; BGB IC20 combo, at 0.005 µM): 93.2%
- inhibition ([12]; BGB IC40 combo, at 0.005 µM): 89.9%
- inhibition ([12]; BGB IC40 combo, at 0.05 µM): 99.2%
- inhibition ([12]; at 0.5 µM): -28.7% (inactive)
- inhibition ([12]; cisplatin combo, at 0.05 µM): 99.2%
- inhibition ([12]; cisplatin combo, at 0.5 µM): -32.2%
- inhibition ([12]; cisplatin combo, at 5 µM): -58%
- inhibition ([12]; measured here: 5 uM single agent, at 5 µM): -16.2%
- inhibition ([13]; at 0.5 µM): 84.8% (active)
- inhibition ([13]; measured here: with BGB IC20, at 0.5 µM): 92.6%
- inhibition ([13]; measured here: with BGB IC20, at 5 µM): 100%
- inhibition ([13]; measured here: with cisplatin IC20, at 0.5 µM): 90.8%
- inhibition ([13]; measured here: with cisplatin IC20, at 5 µM): 99.6%
- inhibition ([13]; single agent, at 5 µM): 99.9%
- inhibition ([14]; at 0.5 µM): 77.8% (inactive)
- inhibition ([14]; measured here: BGB combination, at 0.5 µM): 73.3%
- inhibition ([14]; measured here: BGB combination, at 5 µM): 54%
- inhibition ([14]; measured here: cisplatin combination, at 0.5 µM): 77.3%
- inhibition ([14]; measured here: cisplatin combination, at 5 µM): 74.2%
- inhibition ([15]; at 0.5 µM): 17.8% (inactive)
- inhibition ([15]; cisplatin combination, at 0.5 µM): 8.05%
- inhibition ([15]; cisplatin combination, at 5 µM): -42.9%
- inhibition ([15]; measured here: BGB IC40 combination 0.05 uM, at 0.05 µM): 16.7%
- inhibition ([15]; single agent, at 5 µM): -25%
- inhibition ([16]; at 0.5 µM): 68.3% (inactive)
- inhibition ([16]; cisplatin combo, at 5 µM): 59.8%
- inhibition ([16]; measured here: BGB IC40 combination, at 0.05 µM): -12.7%
- inhibition ([16]; measured here: combination with cisplatin, at 0.5 µM): 58.3%
- inhibition ([16]; single agent, at 5 µM): 76.8%
